About 3,700 (7%) of roughly 53,000 sequences were called active.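 Rule for the calls: active = gene knockdowns whose robust z-score for IL-1 alpha signal is at least 2 or at most -2, so actives lie on both sides; inactive = the rest.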 The entries come from a sample that favours actives as a whole.
assay: Components of the Cytosolic LPS Sensing Pathway: Gene Identification via Genome-wide siRNA Screen; details: RAW264.7 macrophages, IL-1a HTRF, actives lie on both sides, screened at 100 nM (by protocol), cells primed 5 h with Pam3CSK4 first;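 note: robust z of the log signal after scaling to non-targeting control siRNA wells of the plate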
Method in brief: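 Knockdown: 100 nM siRNA, 48h, RAW264.7. Stimulation: Pam3CSK4 5 h, then LipidA via TransIT-TKO 24 h. Output: supernatant IL-1a HTRF, negative-control-normalized, log robust z-score; viability by CellTiter-Glo.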

z-score, active:
GGAGCUGAGGGAACCUUGUTT against Slc35c1 -2.67
GGUCGGCCAAUUACAAUGUTT against Eml4 2.16
GCAUUUUGUGGAAAAGGCUTT against Olfr582 -2.19
GCUCAGUAAUCUGAGGCCATT against Lox -2.03
CCUACGAGUUUUGCAUUUATT against Slc25a51 -2.46
GCCGGGACCAUGAUUAUAGTT against Rbm10 2.7
GGUCAGACAGCAAUUCACATT against Gpr146 -2.7
CCGUCAUCACUGAUCAGUUTT against Olfr684 2.7
GCAUCCUCUCACUCUCAAUTT against Grin2a 2.37
GGAGUUUUGUGAACUAUGATT against Slc36a3 -2.73
GGUGAUGUCAAGAGUUUUCTT against Hacd2 3.56
CCAUGACACUCAUUCCCAGTT against Tbc1d7 -2.64
GGAAUCUGCUGAGGUUUAUTT against Cidea 4.08
GGAGCUCUUUGAGUACAUCTT against Ift46 2.48
GGACCAAGCCACCAAAACUTT against Vmn1r78 -2.28
GGCGAGCUGGACAGAUUUGTT against Nudt6 3.33
GGGAUGAAGUGUUCCAUCCTT against Ccdc187 2.88
GAGUGAUGCGCAUUUCGAGTT against Sf3b5 -2.53
GGCUAUGAGGACUCCUAUGTT against Plekha7 -2.53
GGACAAGUGUCAGAUAUCATT against Asah2 -2.02
CCGAGGAGAACACUUGUAGTT against Opn4 -2.54
GGAUAAAAUUGCUUUACUGTT against Srek1ip1 2.63
GGGUUGUUGAGACUUCCACTT against Hmbs 2.79
GGACAAGCAAGAAGGAAUUTT against Polr2j -2.43

z-score, inactive:
AGCAGAAAAAGGAAGGCCATT against Xlr3c 0.733
GGAAAAAUUUAGACAGCACTT against Csrp2 0.132
GGCCUUCUAUUUUGUCAAUTT against Limd1 0.403
GGGCAGGGAUGUUUAGAUCTT against Homer2 0.499
GGAAUACUCCAGUAUCUCCTT against 9130401M01Rik -0.753
GCCAUGACUAUGUUUUCCGTT against St6galnac1 -0.578
CCUAUGAUUCAGCAAUACUTT against Col17a1 0.677
GGAUGACCAAGAAUGGGAATT against Dap 0.341
GGAUUAGCCUGGUCCUUUUTT against Dusp14 0.989
GGAACUUCCCUAUAGUGAATT against Hdac3 -1.52
GCUGAAAGAAUUCGUGGACTT against Phf2 1.69
GGAACAAAUGUUCGAAAUGTT against Eif4a2 -0.0347
GGCCAACCUGUUCAUCAGCTT against Bdkrb1 -0.0817
CGACCACACAGGGAUAUACTT against Sectm1a -0.169
GCAUCAUGAGUCCCAUUCUTT against Olfr385 -0.276
GGAUUUGUAAAUUACCUGGTT against Clec4d 0.544
GGAGACAGUGGUAUUUUGATT against Birc5 0.468
CCUUCCUGUCCAUGUACCUTT against Olfr412 0.879
GCGUAAGCAGCAAGAUGGATT against Ash2l 1.21
GGAUGGAGAGAUAAGAAAATT against Lmntd1 -0.572
GGACAAGAACCUGAAGCGGTT against Cdk5r1 -0.355
GCCUUAAUACUCACCAGGGTT against Zscan2 0.702
GCAGGUGAGAAAGUAUAAGTT against Mro -1.09
GGAAAAAGCCAAGCUCAUCTT against Syt3 -1.5
CCUCAACUGGUUCCCUAACTT against Spatc1 -1.73
GCAAGACAAGUUCUACGAUTT against Csad 1.83
GCUUCAAGUCAACUUAGUCTT against Hal 1.24
GGAGACAUGGACCAUGGCUTT against Mapt 0.37
GGAUUCUGAAAUCAGUGCUTT against Capn8 1.52
GGAGGAAGCUCAUCUAUGATT against Rpl7 0.964
GGUAGAAACAAAGAAAUAGTT against 9130023H24Rik -0.183
GGUCUUCUCCAAGAUCUUCTT against Cyp26b1 1.03
GCAAUGGUUGAAGAAAUUUTT against Tnip3 0.69
GGAGGGUGAAGAGAAUGGUTT against R3hdm2 1.14
GGAAACCUACCAAGAAACGTT against Fam234a -0.293
GGGAGCAAAGAGGAACAGCTT against Fis1 -0.73
GGCUUUGAAAGUUACUACUTT against Zfp609 1.22
CAUGAACGUGGGUAAAACGTT against Rab20 -0.878
GGCAGCAAGGAAACUAUUATT against Kpna3 1.39
GCUUUAUUGACACGACCCGTT against Rbm19 0.184
CCUCUUAGAUCAGGAUUAUTT against Usp37 0.991
CGAAACCAACAGUUAGAAGTT against Cby1 0.71
CGGGCAUGAUGAAUCGAUGTT against Ldhd 1.83
GCUGUGAUCAGGACGAGAATT against Stx2 0.187
UUUCGAGCUGAUCCAUGAGTT against Tbata 1.19
CCUUGGCCAAUCUCCACAATT against Ptpmt1 -0.485
CGAGGCUAACAAACUCAUATT against Guca2a 0.883
CGUACUGGUACGGAAGCGUTT against Adck1 0.279
GGUCAUAGCUUAGAAGGUGTT against Rhov -0.233
GCUUUGGUUGCUAACCCAATT against Slc45a2 0.407
GUCUCUUUGCCCUGUGCUATT against Vmn1r239-ps 0.0206
GGACACCACCAAUCUUGACTT against Arsg -1.57
GGUGUCUGGUUCAUAAAGGTT against Lcn4 -0.344
GGCGAAGAUUGAAAAAUGCTT against Ube3c -0.407
GGAUUAUUUUAAGUGGAGATT against Dna2 -0.103
GGUGCUGCACAAAUACAUATT against Eef1aknmt 0.715
GGUCCUAGGCCUACUCAUCTT against Cd46 -0.318
GGAUUUCAAAAACCACGUGTT against Snx1 1.14
GGACUUGAAGAACUGUUAUTT against Hspa13 -0.0642
GGUGUCUCUGAUGAAUCACTT against Syt15 1.21
GGAAAUCACCAACUUGGCCTT against Pou3f3 -0.0208
CCAUCCUAAGCAGAGUCACTT against Frg2f1 -0.446
GGCGAGCAUCGCUAUUGACTT against Zcrb1 0.734
GCCUUCCUCCGUUAAUCCATT against Kank2 0.844
CCGACGGAUAGCUUGGAUGTT against Fgb -0.214
GGUGAACGAUGUCAAUAAGTT against Pdxk -0.318
GCAGUUGCGUUCUAUUGAATT against Ccdc86 0.179
GGCUCAUUUGCUGAGUGUGTT against Fscn2 1.68
GGACGAUUGCCAUAUGAACTT against Ice2 -0.99
GAUCAAAGCGGCGUACUACTT against Dnajc30 0.738
GGCUAGCUACACAGUCUCATT against Plscr2 0.376
GGACGAUAGGACCCAAAGGTT against Sh3tc1 0.668
GGAAGUGGAAUAUGUCACCTT against Cd300lf -0.206
GGGAAAGUAAUUGAUAAACTT against Mtrr 0.59
CGCGGUGGAGCUUCGAGAATT against Nrtn 0.374
GGAUUUUGAUCUAAUGAGATT against Zfp354c 0.366
GCUGAAACUAACAUUUGAUTT against Anxa3 0.146
GGAAGAAGUUGGAGAUGUUTT against Hsd17b11 -0.629
GGUAUGGAUGAAGAACUAGTT against Pdhb 1.62
GGACCUGACCUACUCGUGUTT against Rxrb -0.216
GGCCUUUUCUCAUCUCUGGTT against Igfals -1.57
GGGUUCCUCAGAGACUGAGTT against Esrra 1.57
CCGAUUUUUACUUUUAGCUTT against Slc16a7 1.86
GGUAGGAGGUAUUUCCCACTT against Shisa5 0.197

— PubChem BioAssay AID1508600 (Functional Genomics Laboratory (NCATS/FGL), 2020)
